# According to PubChem BioAssay:
# Values joined by “and” are separate entries in the source; they are usually repeats but may differ in a detail not shown here. Identical values can stand only once. For part of these data: Measured potencies and affinities stand elsewhere. Active and inactive are the calls of the source.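 How the source made its calls, unless noted: active means normalized viability below 100% at a tested concentration; inactive means the rest.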
# What was measured:
# [1] = blockers of polyQ-driven CASP3 activation – cell-based (AID 1583); conditions: polyglutamine-induced caspase-3 activation, cell assay; stronger effect = higher value;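 tested at 10 µM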
# [2] = yeast 75Q aggregation reduction – 75Q-TubU reporter (AID 1593); conditions: Yeast 75Q polyglutamine aggregation reporter
# [3] = restoration of touch response, mutant HTT neurons – whole organism, C. elegans mechanosensory neurons, N-terminal huntingtin (AID 1599); conditions: C. elegans polyQ-huntingtin mechanosensory neurons, stronger effect = higher value
# [4] = blockers of cytochrome c efflux from mitochondria – biochemical, purified mitochondria (AID 1603); conditions: stronger effect = lower value;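 further: mouse liver mitochondria challenged with calcium chloride; signal normalized to the plate average as 100%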
# [5] = polyglutamine aggregate formation blockers (AID 1604); conditions: polyglutamine-induced protein aggregation inhibition assay; stronger effect = higher value; tested at 2.5 µM
# [6] = glutamate transport activators, MN-1 cells, MN-1 cell line (AID 1612); conditions: MN-1 motor neuron cells, stronger effect = higher value;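 further: tested at 1 µM final; 0% = mean of DMSO vehicle wells on each plate; positive means more glutamate uptake than control and negative means less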
# [7] = GFP-Q80 aggregate reduction, neuronal-like cells, cell-based, NGF-treated PC12, GFPQ80 (AID 1614); conditions: PC12 NGF-treated GFP-polyQ80 inclusion reduction;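 further: lower means fewer inclusions and 0 means no inclusions at all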
# [8] = 75Q-TubH aggregate inhibition, S. cerevisiae, yeast (AID 1616); conditions: S. cerevisiae 75Q-TubH polyglutamine aggregation suppression; stronger effect = higher value
# [9] = compounds altering viability of human ES cells (AID 493140; call rule not given here;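 further: cells exposed to compounds for four days before counting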); conditions: human embryonic stem cell survival screen; stronger effect = higher value
# [10] = P. berghei load reduction in hepatocytes – cell-based, HepG2, luciferase luminescence, HepG2 viability, primary screen (AID 624349; in the data active means parasite load remaining mostly below about 12%, no sharp cut-off; inactive means mostly above about 10%;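 further: 100% = mean of DMSO negative control wells on the same plate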); conditions: P. berghei liver stage in HepG2, luciferase luminescence, concentration not given here; parasite load remaining: stronger effect = lower value; viability: measured here: HepG2 viability without parasites
# [11] = target: 6-phosphogluconate dehydrogenase, decarboxylating (Homo sapiens) (UniProt P52209); test: inhibition of human phosphogluconate dehydrogenase – biochemical, recombinant enzyme, NADPH absorbance, primary screen (AID 1159550;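 active means at least 20% inhibition of 6-phosphogluconate dehydrogenase activity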); conditions: recombinant 6PGD, NADPH absorbance 341 nm; at 10 µM; stronger effect = higher value
# Chain of 6-phosphogluconate dehydrogenase, decarboxylating (Homo sapiens) (P52209 whole entry, looked up): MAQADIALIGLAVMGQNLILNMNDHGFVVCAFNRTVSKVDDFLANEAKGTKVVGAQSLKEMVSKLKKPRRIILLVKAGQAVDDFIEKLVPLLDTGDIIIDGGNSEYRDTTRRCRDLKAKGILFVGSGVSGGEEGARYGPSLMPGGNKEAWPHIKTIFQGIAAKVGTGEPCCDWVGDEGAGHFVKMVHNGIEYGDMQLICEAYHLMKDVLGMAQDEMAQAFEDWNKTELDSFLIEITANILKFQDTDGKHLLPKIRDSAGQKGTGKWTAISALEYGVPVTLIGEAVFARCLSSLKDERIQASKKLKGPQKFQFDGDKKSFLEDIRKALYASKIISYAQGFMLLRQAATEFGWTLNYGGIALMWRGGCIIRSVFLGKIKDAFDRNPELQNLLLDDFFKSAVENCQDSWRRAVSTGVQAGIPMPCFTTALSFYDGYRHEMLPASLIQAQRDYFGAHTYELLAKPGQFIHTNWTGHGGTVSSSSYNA
# [12] = EMT-state selective cytotoxicity in co-culture – imaging, PC-3E GFP, TEM4-18 mCherry, primary screen (AID 1345086;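 active means compounds killing one labelled cell type while sparing the other, by normalised counts and ratio limits, not self-fluorescent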;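 on all read-outs here: cells exposed to compound for 72 h before imaging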;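 on red/green cell ratio (normalised): normalised mesenchymal count divided by normalised epithelial count so high means epithelial killing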); conditions: PC-3E GFP / TEM4-18 mCherry co-culture, imaging cell counts, at 1 µM; for red/green cell ratio (normalised): actives lie on both sides, counts scaled to control wells, 1 = unselective
# [13] = viability loss with induced miR-34 in A549 – imaging, A549 dox-inducible miR-34, nuclei and caspase counts, primary screen (AID 1347080;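 active means compounds whose cell count with miR-34 switched on is under 0.7 times the count with it off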); conditions: A549 miR-34 inducible, Hoechst nuclei count, 48 h
# [14] = MELAS cybrid and Rieske KO viability enhancers – cell-based, MELAS cybrids, Rieske KO mouse fibroblasts, CellTiter-Glo, primary screen (AID 1508586;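 active means mean z-score across replicates of 1.96 or higher in either the MELAS or the Rieske mutant cell line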;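 further: z relative to plate mean and SD of compound and empty wells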); conditions: low glucose
# [15] = target: Mitogen-activated protein kinase 7 (Homo sapiens) (UniProt Q13164); test: Gal4-ERK5 driven luciferase induction – cell-based, HTS, primary screen (AID 1508626;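 active means luciferase signal above three times the same-plate solvent-only control wells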;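 further: luciferase driven by Gal4-ERK5 fusion binding five Gal4 sites before minimal TATA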); conditions: HeLa Gal4-ERK5 transactivation, 18 h, at 5 µM, stronger effect = higher value
# Chain of Mitogen-activated protein kinase 7 (Homo sapiens) (Q13164 whole entry, looked up, the tested form may be a part): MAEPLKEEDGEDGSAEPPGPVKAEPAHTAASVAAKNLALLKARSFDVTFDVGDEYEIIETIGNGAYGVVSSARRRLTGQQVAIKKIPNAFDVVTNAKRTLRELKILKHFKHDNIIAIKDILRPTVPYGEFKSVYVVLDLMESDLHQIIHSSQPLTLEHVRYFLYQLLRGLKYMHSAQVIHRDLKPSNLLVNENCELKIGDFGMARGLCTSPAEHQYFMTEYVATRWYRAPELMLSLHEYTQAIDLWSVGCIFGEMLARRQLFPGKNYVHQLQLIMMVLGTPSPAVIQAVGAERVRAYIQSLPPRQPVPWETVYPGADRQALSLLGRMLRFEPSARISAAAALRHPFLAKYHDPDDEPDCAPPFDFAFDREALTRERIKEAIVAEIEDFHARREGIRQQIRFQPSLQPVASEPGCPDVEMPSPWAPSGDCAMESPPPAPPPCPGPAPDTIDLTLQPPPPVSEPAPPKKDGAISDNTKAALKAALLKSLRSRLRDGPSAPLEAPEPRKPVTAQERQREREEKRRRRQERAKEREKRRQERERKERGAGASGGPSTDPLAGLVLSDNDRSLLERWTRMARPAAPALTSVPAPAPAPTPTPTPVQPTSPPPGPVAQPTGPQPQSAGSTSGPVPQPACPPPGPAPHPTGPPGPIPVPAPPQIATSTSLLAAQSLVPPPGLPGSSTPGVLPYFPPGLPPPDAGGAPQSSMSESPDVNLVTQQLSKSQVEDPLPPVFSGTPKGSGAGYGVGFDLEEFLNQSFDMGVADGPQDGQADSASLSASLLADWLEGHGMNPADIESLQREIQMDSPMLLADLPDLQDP
# [16] = target: NAD(+) hydrolase SARM1 (Homo sapiens) (UniProt Q6SZW1); test: blocking NAD cleavage by SARM1 SAM-TIR – cell lysate, NAD-Glo luminescence (AID 1508614;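 active means compound whose remaining NAD level is above about 45 nM, limit read from the data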); conditions: SAM-TIR HEK293T lysate NADase, at 1 µM, stronger effect = higher value
# Chain of NAD(+) hydrolase SARM1 (Homo sapiens) (Q6SZW1 whole entry, looked up): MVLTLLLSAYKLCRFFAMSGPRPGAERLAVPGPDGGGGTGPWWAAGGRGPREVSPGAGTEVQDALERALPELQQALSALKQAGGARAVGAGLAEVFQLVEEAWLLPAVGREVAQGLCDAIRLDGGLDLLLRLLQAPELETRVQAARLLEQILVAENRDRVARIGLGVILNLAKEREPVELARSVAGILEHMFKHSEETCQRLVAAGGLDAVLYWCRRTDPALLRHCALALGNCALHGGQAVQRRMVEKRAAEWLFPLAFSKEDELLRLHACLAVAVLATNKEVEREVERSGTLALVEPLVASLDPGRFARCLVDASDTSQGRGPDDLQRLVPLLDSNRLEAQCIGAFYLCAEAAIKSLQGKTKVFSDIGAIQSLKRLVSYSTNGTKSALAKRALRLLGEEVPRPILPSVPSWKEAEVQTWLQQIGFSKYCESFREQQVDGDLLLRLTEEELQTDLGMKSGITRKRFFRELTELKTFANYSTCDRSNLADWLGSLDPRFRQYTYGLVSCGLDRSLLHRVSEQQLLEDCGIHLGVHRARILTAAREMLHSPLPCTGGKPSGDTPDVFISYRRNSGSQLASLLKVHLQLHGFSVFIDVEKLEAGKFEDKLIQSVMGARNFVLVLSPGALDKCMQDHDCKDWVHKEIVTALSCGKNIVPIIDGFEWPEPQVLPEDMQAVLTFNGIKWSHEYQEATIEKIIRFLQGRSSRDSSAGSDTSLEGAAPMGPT
# [17] = galactose survival enhancers in mitochondrial complex I cybrids – cell-based, galactose medium, ATP luminescence, primary screen (AID 1645843;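 active means z-score of at least 1.8 in each of two replicates, scored against plate mean and spread of sample wells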;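 further: positive z means more ATP and so rescue of galactose-driven cybrid death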); conditions: complex I mutant cybrid cells, 72 h, stronger effect = higher value
# [18] = compounds altering circadian rhythm period length – cell-based, LOPAC library, luminescence reporter (AID 2774; call rule not given here;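 further: values are relative to mean of DMSO wells on each plate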); conditions: circadian reporter cells, at 7 µM, actives lie on both sides
# [19] = blockers of cellular phospholipid synthesis – cell-based, LOPAC library, screen 4, primary screen (AID 1347384; call rule not given here); conditions: animal cells, phospholipid biosynthesis inhibition screen; at 10 µM
# [20] = drug combination growth inhibition, ovarian cancer – cell-based, oncology-focused library, rucaparib conditional, profiling panel (AID 1508598); conditions: patient-derived ovarian cancer cells, CellTiter-Glo viability, 144 h, stronger effect = lower value
# [21] = measured here: epithelial PC-3E GFP cell survival
# [22] = measured here: mesenchymal TEM4-18 mCherry cell survival
# [23] = stronger effect = lower value, cell number ratio, induced over uninduced
# [24] = measured here: relative caspase fold change +Dox/-Dox
# [25] = measured here: total cells with miR-34 induction, stronger effect = lower value
# [26] = measured here: total cells without miR-34 induction
# [27] = MELAS cybrid survival, CellTiter-Glo 48 h, stronger effect = higher value
# [28] = Rieske KO mouse fibroblast survival, CellTiter-Glo 72 h
structure (smiles),measurement,setting,value
c1coc(CNc2ncnc3nc[nH]c23)c1,inhibition,[1],6.38%
same,score,[2],1.14
same,rescue above control,[3],19.9
same,cytochrome c release ratio,[4],1.1
same,inhibition of aggregation,[5],68.2%
same,glutamate uptake change,[6],-3.65%
same,inclusion score,[7],2
same,aggregation suppression score,[8],0.807
same,survival,[9],3.5 (inactive)
same,parasite load remaining,[10],122% (inactive) and 193% (inactive)
same,viability,[10],98% and 74%
same,inhibition,[11],6.86% (inactive)
same,red/green cell ratio (normalised),[12],1.01 (inactive)
same,normalised cell number,[12]; [21],1.05
same,normalised cell number,[12]; [22],1.07
same,fold change,[13]; [23],1.04 (inactive) and 1.1 (inactive)
same,fold change,[13]; [24],0.935 and 0.585
same,cell count,[13]; [25],8620 and 8070
same,cell count,[13]; [26],8250 and 7310
same,z-score,[14]; [27],-0.185 (inactive) and -0.0285 (inactive)
same,z-score,[14]; [28],-0.0997 and -0.188
same,luciferase signal,[15],84 AU (inactive)
COc1cc(O)c2c(c1)C(=O)c1cc(C)cc(O)c1C2=O,inhibition,[11],36.5% (active)
same,red/green cell ratio (normalised),[12],1 (inactive)
same,normalised cell number,[12]; [21],1
same,normalised cell number,[12]; [22],1.01
same,fold change,[13]; [23],0.975 (inactive)
same,fold change,[13]; [24],0.792
same,cell count,[13]; [25],9920
same,cell count,[13]; [26],10200
same,z-score,[14]; [27],-0.364 (inactive)
same,z-score,[14]; [28],0.659
same,luciferase signal,[15],212 AU (inactive)
CC(=O)[C@@]1(O)CCC2C3CCC4=CC(=O)CC[C@]4(C)C3CC[C@@]21C (stereo not given in full),inhibition,[11],7.07% (inactive)
same,red/green cell ratio (normalised),[12],0.98 (inactive)
same,normalised cell number,[12]; [21],0.94
same,normalised cell number,[12]; [22],0.92
same,fold change,[13]; [23],0.883 (inactive)
same,fold change,[13]; [24],0.857
same,cell count,[13]; [25],7810
same,cell count,[13]; [26],8840
Nc1ccc(S(=O)(=O)Nc2ncccn2)cc1,inhibition,[1],-24.3%
same,score,[2],0.99
same,rescue above control,[3],-2.17
same,cytochrome c release ratio,[4],1.47
same,inhibition of aggregation,[5],53.9%
same,glutamate uptake change,[6],-2.67%
same,inclusion score,[7],2
same,aggregation suppression score,[8],0.995
same,survival,[9],31.2 (inactive)
same,inhibition,[11],5.23% (inactive)
same,red/green cell ratio (normalised),[12],1.41 (inactive)
same,normalised cell number,[12]; [21],0.84
same,normalised cell number,[12]; [22],1.19
same,z-score,[14]; [27],-0.222 (inactive) and 0.26 (inactive) and -0.566 (inactive)
same,z-score,[14]; [28],0.689 and 0.071 and -1.27
same,remaining NAD,[16],10 nM (inactive)
same,luciferase signal,[15],40 AU (inactive)
same,z-score,[17],-0.065 (inactive)
O=C(CCc1ccc(O)cc1)c1c(O)cc(O)cc1O,period change,[18],0.135 h (inactive)
same,inhibition,[11],4.36% (inactive)
same,red/green cell ratio (normalised),[12],1.14 (inactive)
same,normalised cell number,[12]; [21],0.95
same,normalised cell number,[12]; [22],1.08
same,fold change,[13]; [23],1 (inactive) and 0.951 (inactive)
same,fold change,[13]; [24],1.21 and 0.641
same,cell count,[13]; [25],10100 and 9910
same,cell count,[13]; [26],10100 and 10400
same,outcome,[19],inactive
same,z-score,[14]; [27],-0.355 (inactive)
same,z-score,[14]; [28],0.489
same,viability,"[20]; at 0.000305 µM, OCI-C5x cells, with rucaparib 10 µM, 100% = cells with rucaparib alone",108% (inactive)
same,viability,"[20]; at 0.000305 µM, OCI-C5x cells, without rucaparib",119% (inactive)
same,viability,"[20]; at 0.000305 µM, OCI-P5x cells, with rucaparib 20 µM, 100% = cells with rucaparib alone",96.8% (active)
same,viability,"[20]; at 0.000305 µM, OCI-P5x cells, without rucaparib",97% (active)
same,viability,"[20]; at 0.00122 µM, OCI-C5x cells, with rucaparib 10 µM, 100% = cells with rucaparib alone",115% (inactive)
same,viability,"[20]; at 0.00122 µM, OCI-C5x cells, without rucaparib",108% (inactive)
same,viability,"[20]; at 0.00122 µM, OCI-P5x cells, with rucaparib 20 µM, 100% = cells with rucaparib alone",95.8% (active)
same,viability,"[20]; at 0.00122 µM, OCI-P5x cells, without rucaparib",99.2% (active)
same,viability,"[20]; at 0.00488 µM, OCI-C5x cells, with rucaparib 10 µM, 100% = cells with rucaparib alone",122% (inactive)
same,viability,"[20]; at 0.00488 µM, OCI-C5x cells, without rucaparib",115% (inactive)
same,viability,"[20]; at 0.00488 µM, OCI-P5x cells, with rucaparib 20 µM, 100% = cells with rucaparib alone",103% (inactive)
same,viability,"[20]; at 0.00488 µM, OCI-P5x cells, without rucaparib",104% (inactive)
same,viability,"[20]; at 0.0195 µM, OCI-C5x cells, with rucaparib 10 µM, 100% = cells with rucaparib alone",110% (inactive)
same,viability,"[20]; at 0.0195 µM, OCI-C5x cells, without rucaparib",123% (inactive)
same,viability,"[20]; at 0.0195 µM, OCI-P5x cells, with rucaparib 20 µM, 100% = cells with rucaparib alone",104% (inactive)
same,viability,"[20]; at 0.0195 µM, OCI-P5x cells, without rucaparib",110% (inactive)
same,viability,"[20]; at 0.0781 µM, OCI-C5x cells, with rucaparib 10 µM, 100% = cells with rucaparib alone",116% (inactive)
same,viability,"[20]; at 0.0781 µM, OCI-C5x cells, without rucaparib",121% (inactive)
same,viability,"[20]; at 0.0781 µM, OCI-P5x cells, with rucaparib 20 µM, 100% = cells with rucaparib alone",104% (inactive)
same,viability,"[20]; at 0.0781 µM, OCI-P5x cells, without rucaparib",109% (inactive)
same,viability,"[20]; at 0.313 µM, OCI-C5x cells, with rucaparib 10 µM, 100% = cells with rucaparib alone",115% (inactive)
same,viability,"[20]; at 0.313 µM, OCI-C5x cells, without rucaparib",117% (inactive)
same,viability,"[20]; at 0.313 µM, OCI-P5x cells, with rucaparib 20 µM, 100% = cells with rucaparib alone",109% (inactive)
same,viability,"[20]; at 0.313 µM, OCI-P5x cells, without rucaparib",113% (inactive)
same,viability,"[20]; at 1.25 µM, OCI-C5x cells, with rucaparib 10 µM, 100% = cells with rucaparib alone",105% (inactive)
same,viability,"[20]; at 1.25 µM, OCI-C5x cells, without rucaparib",125% (inactive)
same,viability,"[20]; at 1.25 µM, OCI-P5x cells, with rucaparib 20 µM, 100% = cells with rucaparib alone",97.8% (active)
same,viability,"[20]; at 1.25 µM, OCI-P5x cells, without rucaparib",110% (inactive)
same,viability,"[20]; at 5 µM, OCI-C5x cells, with rucaparib 10 µM, 100% = cells with rucaparib alone",109% (inactive)
same,viability,"[20]; at 5 µM, OCI-C5x cells, without rucaparib",132% (inactive)
same,viability,"[20]; at 5 µM, OCI-P5x cells, with rucaparib 20 µM, 100% = cells with rucaparib alone",108% (inactive)
same,viability,"[20]; at 5 µM, OCI-P5x cells, without rucaparib",111% (inactive)
same,luciferase signal,[15],60 AU (inactive)
same,z-score,[17],1.71 (inactive)
